Experimental findings from PubChem BioAssay AID651965 (National Center for Advancing Translational Sciences (NCATS), 2013) are described below.

Screen size: about 340,000 compounds; about 6,400 (1.9%) were called active. About 4% were inconclusive and are not listed. For the sample, actives were picked, then their nearest neighbours and some compounds at random. Values without a mark were called inactive. The call rests on the fitted dose curve; in most records, active means well fitted falling curve with a large enough effect; inconclusive means small, poorly fitted or top-dose-only effect; inactive means no such curve, though single readings can be large or run the other way.
Potency means the concentration at half of the fitted maximal effect.

For this assay, the target named is ATP-dependent Clp protease proteolytic subunit (Bacillus subtilis (strain 168)) (UniProt P80244). Description: qHTS Assay for Activators of ClpP. Further: the source files actives as falling curves though it sought activators and does not explain the sign; nearly all actives have a fitted effect of over 65% in size. The settings on record: purified B. subtilis ClpP, FRET peptide cleavage, 20 min; series mostly up to 57.5 µM; activity change, negative = active: at the top concentration. The gist of the method: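 FRET quenching reversal measured ClpP activation: 10 microg/mL B. subtilis ClpP at pH 8 with the FRET-FV decapeptide, read at 430 nm after 320 nm excitation. The 20-min minus 0-min signal was scaled between DMSO/no-enzyme wells and ADEP (5.8 microM final).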
Chain of ATP-dependent Clp protease proteolytic subunit (Bacillus subtilis (strain 168)) (P80244 whole entry, looked up): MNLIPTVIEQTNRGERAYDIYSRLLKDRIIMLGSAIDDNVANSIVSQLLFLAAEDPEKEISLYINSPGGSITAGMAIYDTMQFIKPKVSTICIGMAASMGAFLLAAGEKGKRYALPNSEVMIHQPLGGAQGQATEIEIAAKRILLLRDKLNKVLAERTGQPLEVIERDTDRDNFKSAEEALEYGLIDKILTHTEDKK
(In general: Quantitative high-throughput screening tests each substance at several concentrations.)
As to `CC(C)(C)C(=O)c1c(N)[nH]c(C(=O)c2ccccc2)c1-c1ccc(F)cc1`, the “activity change, negative = active” value was 0.365%.
Same read-out and setting: the figure for `O[C@@H]1C[C@H](c2ccccc2)N(Cc2cccs2)C[C@H]1n1cc(C2CC2)nn1` is 1.89%.
Turning to `O=C(Cn1c(=O)n(-c2ccc(F)cc2)c(=O)c2sc3ccccc3c21)NC1CCCC1`, the “activity change, negative = active” value was 4.1%.
On to `CCN(CCCNC(=O)c1cc2c(=O)n(CC)c3ccccc3c2s1)Cc1ccccc1`, for which the Potency is 3.55 µM (active).
In the case of `CCOc1ccccc1NC(=O)Cn1c(=O)n(Cc2ccco2)c(=O)c2sc3ccccc3c21`, the “activity change, negative = active” value was -14.3%.
Turning to `C=CCc1cccc2cc(C(=O)OCC)c(=O)oc12`, the Potency is 35.5 µM (active).
Consider `O=C(CSC1=Nc2ccccc2C2=NC(CC(=O)NCc3ccco3)C(=O)N12)NCc1ccco1` (stereo not given), for which the “activity change, negative = active” value was -15.2%.
Same read-out and setting: as for `Cc1ccc(CNC(=O)CSC2=Nc3ccccc3C3=NC(C)C(=O)N23)cc1` (stereo not given), the figure is 4.27%.
Consider `Cc1ccc(S(=O)(=O)N2CCN(c3nc(-n4cnc5ccccc54)nc4ccccc34)CC2)cc1`, for which the “activity change, negative = active” value is -24.6%.
For `O=C(c1ccc(Cl)cc1)n1cnc2ccccc21`, the “activity change, negative = active” value was -0.0228%.
Turning to `CCN1CCN(C(=O)Cn2nc(C)n3c(cc4c(OC)cccc43)c2=O)CC1`, the “activity change, negative = active” value was 3.98%.
Take `CCc1ccc(C(=O)COC(=O)c2ccco2)cc1`: the “activity change, negative = active” value is 0.893%.
Still for that read-out and setting: the figure for `Cc1noc(C)c1S(=O)(=O)N(C)C[C@H]1OCCCC[C@@H](C)Oc2ccc(NC(=O)CCCN(C)C)cc2C(=O)N([C@H](C)CO)C[C@@H]1C` is 0.472%.
Same read-out and setting: as for `CC(=O)C1=C(O)C(=O)N(c2ccc(Br)cc2)C1c1ccc([N+](=O)[O-])cc1` (stereo not given), the figure is 2.1%.
The same measure, in the same setting: the figure for `O=C(Nc1ccc(NC(=O)c2cccs2)cn1)c1ccco1` is -3.98%.
As for `O=C(NNc1nc(N2CCCC2)nc(N2CCCC2)n1)c1ccccc1`, the “activity change, negative = active” value was 0.913%.
As to `CC(C)CC1C(=O)N(Cc2cn(CC3CCCCC3)nn2)CCS(=O)(=O)N1Cc1ccc(-c2ccc(Cl)cc2)cc1` (stereo not given), the “activity change, negative = active” value is -2.28%.
For the compound `O=C(COC(=O)CCCN1C(=O)c2cccc3cccc(c23)C1=O)NC1CCS(=O)(=O)C1` (stereo not given), the Potency is 31.6 µM (active).
In the case of `CC(C)(C(=O)N1CCC1(C)C(=O)NS(=O)(=O)c1ccc(Br)cc1)c1ccccc1` (stereo not given), the “activity change, negative = active” value was 0.843%.
The same measure, in the same setting: as for `COc1ccc(CN(Cc2ccccc2)C(=O)c2ccc(O)cc2)cc1COc1ccc(NC(C)=O)cc1`, the figure is -5.22%.
In the case of `CC(C)NC(=O)c1nn(-c2ccccc2F)nc1CO`, the “activity change, negative = active” value is -10.9%.
For the compound `CC(=O)C[C@@H]1OC[C@H](CO)N1S(=O)(=O)c1ccc(C)cc1`, the “activity change, negative = active” value is 0.114%.
Still for that read-out and setting: the figure for `CC1(C(=O)Nc2ccc3c(c2)OCCO3)CCN1C(=O)Cc1cc(F)ccc1F` (stereo not given) is 1.99%; for `COc1ccccc1N1CCN(CCCCOc2ccc(F)cc2)CC1` it is 0.387%; for `CC(C)(C)Cc1c(C2CCCCC2)nc2ccc(Br)cn12` it is -1.44%.
Still for that read-out and setting: the figure for `COC(=O)C1(C(=O)OC)C[C@H](c2ccccc2)N(Cc2ccccc2OC)[C@@H]1c1ccccc1` is -5.6%.
As to `Cn1c(NN)nc2sc3c(c2c1=O)CCC3`, the Potency is 11.2 µM (active).
Take `Nc1nc2c(Br)ccc(Br)c2cc1C(=O)NCCc1ccccc1`: the “activity change, negative = active” value was 0.0907%.
Same read-out and setting: the figure for `OC[C@H]1O[C@@H](c2nc(-c3nc(-c4ccc(F)cc4)no3)cs2)[C@H](O)[C@@H](O)[C@H]1O` is -1.14%.
`COc1cccc(-c2cnc3c(NC(C)=O)cc(-c4cc(F)ccc4OC)cn23)c1`: the “activity change, negative = active” value is -4.6%.
Same read-out and setting: as for `CC1(C(=O)Nc2ccc3c(c2)OCCO3)CN(S(C)(=O)=O)CC(=O)N1Cc1cccc(F)c1` (stereo not given), the figure is -3.71%.
The same measure, in the same setting: as for `Cc1cc2cc3n(c2nn1)N=C(Cl)CC3`, the figure is 4.2%; as for `COc1ccc(NC(=O)C2Cc3c(-c4ccc(Cl)cc4)ccnc3O2)cc1` (stereo not given), -0.108%.
`COCCNc1ncnc2c1nc1n2CCCC1`: the “activity change, negative = active” value is 0.498%.
Take `COc1ccccc1Nc1cc(C(=O)NCCCN(C)C2CCCCC2)c2ccccc2n1`: the “activity change, negative = active” value is -1.71%.
Still for that read-out and setting: as for `COCCn1c(=S)[nH]c2cc(C(=O)NCCc3ccc(OC)c(OC)c3)ccc2c1=O`, the figure is -0.199%.
With `COc1ccc(-n2nnnc2CNC(=O)c2ccc3ccccc3c2)cc1`, the “activity change, negative = active” value was -16%.
The same measure, in the same setting: the figure for `COCCCNc1ccn2nc(-c3ccc(CC(C)C)cc3)cc2n1` is 4.13%; for `CCOCCCNC(=O)c1cn(CC)c2ccc(S(=O)(=O)N3CCc4ccccc4C3)cc2c1=O` it is -0.751%.
In the case of `N#CCCN(C(=O)Nc1ccc(Cl)c(Cl)c1)C1CCCCC1`, the “activity change, negative = active” value was -2.9%.
With `COc1cccc(C(=O)Nc2ccc(NC(=O)c3ccco3)cn2)c1`, the Potency is 14.1 µM (active).
For the compound `COc1cccc(NC(=O)CN2CCN(c3nc(-c4cccc(OC)c4)cs3)CC2)c1`, the Potency was 17.8 µM (active).
For `Cc1ccc(-n2nc(CO)c(C(=O)NCCc3ccccc3)n2)cc1`, the Potency is 10 µM (active).
Regarding `CCOc1ccc(CCNC(=O)Cn2nc(CC)n3c(cc4sc(CC)cc43)c2=O)cc1OCC`, the “activity change, negative = active” value was -1.22%.
As for `Cc1cc(=O)c2ccc(NC(=O)c3ccccc3)cc2[nH]1`, the “activity change, negative = active” value was -3.5%.
As for `Cc1cc(=O)oc2cc(NC(=O)C(C)Oc3ccccc3)ccc12` (stereo not given), the Potency is 28.2 µM (active).
As to `COc1ccc(Cl)cc1-n1c(CCC(=O)O)ccc1-c1ccc(C)cc1`, the “activity change, negative = active” value is 0.0453%.
For the compound `CC(C)n1c(-c2cccs2)nc2ccccc21`, the Potency was 3.98 µM (active).
Consider `O=C(Cn1c(=O)nc(-c2ccccc2)c2cc(Cl)ccc21)NCc1ccc(Cl)cc1`, for which the “activity change, negative = active” value was 4.43%.
For `Cc1ccc2nc(-c3ccc(SCC(=O)Nc4cc(C)on4)nc3)[nH]c2c1`, the Potency was 31.6 µM (active).
As for `Cc1ccc(OCC(=O)Nn2cnc3ccccc32)cc1`, the “activity change, negative = active” value is 1.25%.
As to `CCOC(=O)COc1cc(OCC(=O)OCC)c2c(=O)cc(-c3ccccc3)oc2c1`, the Potency was 28.2 µM (active).
Take `CCOC(=O)C1CCCN(C(=O)c2cc(-c3cccs3)oc2C)CC1` (stereo not given): the “activity change, negative = active” value was -7.21%.
Still for that read-out and setting: the figure for `CC(=O)NC(c1cccc(F)c1)c1nc(-c2cccc(F)c2)cs1` (stereo not given) is -1.82%.
For the compound `O=[N+]([O-])c1ccc(/C=C/c2ccc3cccnc3c2)cc1`, the “activity change, negative = active” value was -3.98%.
Still for that read-out and setting: the figure for `CC(C)(C)c1ccc(C(=O)C[N+]2(C)CCCc3ccccc32)cc1` (stereo not given) is 0.0913%; for `O=S1(=O)CC(N2CCSCC2)CN1Cc1cn(Cc2cccc(Cl)c2)nn1` (stereo not given) it is 1.24%.
Consider `Fc1cc(F)c2nc(Nc3nc4c(F)cccc4s3)sc2c1`, for which the Potency is 3.55 µM (active).
For `O=C(Cn1nc(Cc2cccnc2)c2ccccc2c1=O)N1CCN(c2ccccc2F)CC1`, the “activity change, negative = active” value was -4.62%.
In the case of `Cc1ccc(-c2cn3c(n2)sc2cc(C(=O)NCCCc4ccccc4)ccc23)cc1`, the Potency was 15.8 µM (active).
